The whole screen tested about 2,700 compounds, of which about 160 (5.9%) showed an effect of 50% or more. Only a selection was taken, and strong results are over-represented in it overall.
Target: Nonstructural protein 3 (Zika virus) (UniProt A0A024AXB9)
Sequence (A0A024AXB9 as listed by the source): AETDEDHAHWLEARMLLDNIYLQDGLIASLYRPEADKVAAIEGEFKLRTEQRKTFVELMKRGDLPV

Cn1cccc(CN2CCC(c3c[nH]c4cccnc34)CC2)c1=O
inhibition (PRVABC59, Concentration 49.5 uM, Number of replicates 2.0, Standard deviation 0.07177165759495889 %): -0.869% | inhibition (PRVABC59, Concentration 99.01 uM, Number of replicates 2.0, Standard deviation 0.38070186159308106 %): 1.77% | inhibition (PRVABC59, Concentration 198.0 uM, Number of replicates 2.0, Standard deviation 0.010921765735719036 %): 3.27%

O=C(c1cc(Cl)ccc1NS(=O)(=O)c1ccc(Oc2ccccc2Cl)cc1)N1CCNC(=O)C12CCCCC2
inhibition (PRVABC59, Concentration 15.0 uM, Number of replicates 1.0): 17.6%

COc1ccccc1[C@H](C)NC(=O)C1CCN(c2ccc(C=O)cc2)CC1
inhibition (PRVABC59, Concentration 10.0 uM, Number of replicates 1.0): 25.4%

Cc1cc(N)cc(CNC(=O)c2cccc(Cc3cccc4c(CO)cc(C)nc34)c2)c1
inhibition (PRVABC59, Concentration 49.95 uM, Number of replicates 2.0, Standard deviation 0.660675115468642 %): 22.4% | inhibition (PRVABC59, Concentration 99.9 uM, Number of replicates 2.0, Standard deviation 1.0067445744655332 %): 46.9%

Cc1cc(CO)c2cccc(NCc3ccc(C(N)=O)cc3)c2n1
inhibition (PRVABC59, Concentration 49.95 uM, Number of replicates 2.0, Standard deviation 0.6911398690966805 %): -7.9% | inhibition (PRVABC59, Concentration 99.9 uM, Number of replicates 2.0, Standard deviation 1.6597447488203414 %): -2.82%

Cc1cc(CO)c2cccc(NCc3ccc(S(N)(=O)=O)cc3)c2n1
inhibition (PRVABC59, Concentration 49.95 uM, Number of replicates 2.0, Standard deviation 2.3986730749821903 %): -5.11% | inhibition (PRVABC59, Concentration 99.9 uM, Number of replicates 2.0, Standard deviation 1.886822696290366 %): -8.96%

Cc1cc(N)cc(CNC(=O)c2ccccc2Cc2cccc3c(CO)cc(C)nc23)c1
inhibition (PRVABC59, Concentration 49.95 uM, Number of replicates 2.0, Standard deviation 0.03145975642768365 %): 34.6% | inhibition (PRVABC59, Concentration 99.9 uM, Number of replicates 2.0, Standard deviation 1.7408307334956623 %): 60.7%

Cc1cc(N)cc(CNC(=O)Cc2cccc3c(CO)cc(C)nc23)c1
inhibition (PRVABC59, Concentration 49.95 uM, Number of replicates 2.0, Standard deviation 1.6254724488978287 %): 7.61% | inhibition (PRVABC59, Concentration 99.9 uM, Number of replicates 2.0, Standard deviation 2.5640510708053585 %): 31.2%

Cc1cc(N)cc(CNc2cccc3c(CO)cc(C)nc23)c1
inhibition (PRVABC59, Concentration 49.95 uM, Number of replicates 2.0, Standard deviation 0.17563299841544527 %): 36.2% | inhibition (PRVABC59, Concentration 99.9 uM, Number of replicates 2.0, Standard deviation 0.025091199030293523 %): 52.6%

Cc1c(C(=O)N2CCC(n3cc(CO)nn3)CC2)[nH]c2cc(Cl)cc(Cl)c12
inhibition (PRVABC59, Concentration 49.5 uM, Number of replicates 2.0, Standard deviation 1.4208906347015848 %): 4.02% | inhibition (PRVABC59, Concentration 99.01 uM, Number of replicates 2.0, Standard deviation 0.494827603753062 %): 9.8% | inhibition (PRVABC59, Concentration 198.0 uM, Number of replicates 2.0, Standard deviation 0.23449629857012413 %): 15.6%

Cc1cc(CO)c2cccc(Cc3cccc(C(=O)Nc4cc(C)on4)c3)c2n1
inhibition (PRVABC59, Concentration 49.95 uM, Number of replicates 2.0, Standard deviation 0.5505632705734445 %): 18.4% | inhibition (PRVABC59, Concentration 99.9 uM, Number of replicates 2.0, Standard deviation 1.053935557806211 %): 51.2%

Cc1cc(CO)c2cccc(Cc3cccc(C(=O)Nc4cc(C)[nH]n4)c3)c2n1
inhibition (PRVABC59, Concentration 49.95 uM, Number of replicates 2.0, Standard deviation 3.093641395210206 %): 6.52% | inhibition (PRVABC59, Concentration 99.9 uM, Number of replicates 2.0, Standard deviation 2.134087804085351 %): 9.51%

Cc1cc(CO)c2cccc(CC(=O)Nc3cc(O)[nH]n3)c2n1
inhibition (PRVABC59, Concentration 49.95 uM, Number of replicates 2.0, Standard deviation 0.5293246306718348 %): -5.29% | inhibition (PRVABC59, Concentration 99.9 uM, Number of replicates 2.0, Standard deviation 0.9008701737196211 %): 1.86%

Cc1cc(CO)c2cccc(Cc3ccccc3C(=O)Nc3cc(C)on3)c2n1
inhibition (PRVABC59, Concentration 49.95 uM, Number of replicates 2.0, Standard deviation 0.7445712834152752 %): -2.77% | inhibition (PRVABC59, Concentration 99.9 uM, Number of replicates 2.0, Standard deviation 1.0119877161772735 %): 0.512%

Cc1cc(CO)c2cccc(CC(=O)Nc3cc(C)on3)c2n1
inhibition (PRVABC59, Concentration 49.95 uM, Number of replicates 2.0, Standard deviation 1.089187856250299 %): 91.5% | inhibition (PRVABC59, Concentration 99.9 uM, Number of replicates 2.0, Standard deviation 0.03053454880917251 %): 93.2%

Source: ChEMBL document CHEMBL5606458, “ASAP - ZIKV NS2B-NS3 protease fluorescence single point” (2024)
